Results on 44 compounds are retold here after PubChem BioAssay AID588778 (Southern Research Institute, 2011).

This experiment can be described thus: Vibrio cholerae motility inhibitors, OD read-out (AID 588778). Conditions: stronger effect = higher value.
Where [1] appears, read: measured here: bacterial viability at 10 ug/mL.

Hit rate of the full screen: of about 10,000 compounds, fewer than 10 were called active. How the calls were made is not given here. Only a sample is shown.

In the case of `Cc1ccc(OCc2nnc(SCC(=O)N3CCc4ccccc43)n2N)cc1C`, the inhibition (usually the relative decrease from the control value, in per cent) runs as follows: (concentration not given here) -18.2% (inactive); under setting [1], -12.3%.
For `C=C1C2(C(=O)Nc3nc4ccc(Br)cc4s3)CCC(C2)C1(C)C` (stereo not drawn) the same measures were -2.38% (inactive) and -1.19%.
For `Cc1cc(Cl)c(OCCOCCn2cnc3ccccc3c2=O)c(Br)c1`, in that order: 4.18% (inactive) and -5.62%.
For `Cc1c(N2C(=O)C3C4C=CC(C5CC45)C3C2=O)c(=O)n(-c2ccccc2)n1C` (stereo not drawn), in that order: -7.28% (inactive) and -4.46%.
Take `COc1ccc(NC(=S)N2CCCC2C(=O)N2CCCC2)cc1` (stereo not drawn): the inhibition runs as follows: (concentration not given here) 41.3% (inactive); under setting [1], 7.73%.
As for `CN(C)C(=O)c1ccccc1C(=O)N(C)C`, the inhibition is -3.26% (inactive) (concentration not given here) and 34.3% under setting [1].
For `C[C@@H](NC(=O)C1CCN(Cc2cccc(Cl)c2)CC1)c1ccccc1`, in that order: 19.5% (inactive) and 5.13%.
Regarding `Cc1cccc(C(=O)Nc2ccc(I)cc2C(=O)N2CCCC2)c1`, the inhibition by setting is: (concentration not given here) -0.8% (inactive); under setting [1], -1.35%.
For the compound `C=CCn1c(SCC(=O)Nc2c(C)cc(I)cc2C)nnc1-c1ccco1`, the inhibition was 5% (inactive) (concentration not given here) and -2.52% under setting [1].
As to `COc1cccc(-c2cc(C(F)(F)F)n3ncc(C(=O)OC(C)C)c3n2)c1`, the inhibition was 14.1% (inactive) (concentration not given here) and 15.9% under setting [1].
As to `Cc1cc(Br)c(NC(=O)CSc2ccc(Cl)cc2)cc1C`, the inhibition was -1.15% (inactive) (concentration not given here) and 5.67% under setting [1].
For `COc1ccc(N(C)NC(=O)Cc2ccccc2)cc1` the same measures were 16.7% (inactive) and 4.27%.
For `O=C(CC(NCc1ccccn1)C(=O)O)Nc1ccc(Cl)cc1` (stereo not drawn) the same measures were 4.17% (inactive) and -9.2%.
For the compound `COCc1cc(CN2CCCCC2)c(O)c2ncccc12`, the inhibition is 34% (inactive) (concentration not given here) and 5.26% under setting [1].
With `COc1cc(C(=O)Nc2nnc(-c3sccc3C)s2)cc(OC)c1OC`, the inhibition is -3.78% (inactive) (concentration not given here) and -6.72% under setting [1].
Regarding `OCC(CO)(CO)NCC(O)CN1c2ccccc2Sc2ccccc21` (stereo not drawn), the inhibition is 3.65% (inactive) (concentration not given here) and -1.83% under setting [1].
Consider `c1cncc(Nc2nc(-c3cccs3)cs2)c1`, for which the inhibition reads like this: (concentration not given here) 13.2% (inactive); under setting [1], -2.87%.
For `COc1ccc(Cl)cc1NC(=S)Nc1cccc(C)n1` the same measures were -27.1% (inactive) and -16.2%.
As to `COc1ccc(C(=O)Nc2ncccc2O)cc1`, the inhibition is, setting by setting: (concentration not given here) 10.3% (inactive); under setting [1], 2.51%.
Take `S=C(NCc1ccco1)NNC(=S)Nc1ccc(Cl)cc1`: the inhibition runs as follows: (concentration not given here) 13.3% (inactive); under setting [1], 5.16%.
As to `CCCC(=O)c1ccc(N2CCN(C(=O)c3ccccc3Br)CC2)c(F)c1`, the inhibition (concentration not given here) is 1.55% (inactive) and the inhibition under setting [1] was determined as 4.06%.
As to `COC(=O)C1=CN(c2ccc(F)c(F)c2)C=C(C(=O)OC)C1c1cc(OC)ccc1OC`, the inhibition (concentration not given here) is -1.54% (inactive) and the inhibition under setting [1] is -3.16%.
Turning to `Cc1sc(NCc2cc(Cl)ccc2O)nc1-c1ccc(F)cc1`, the inhibition (concentration not given here) was 14% (inactive) and the inhibition under setting [1] is -2.93%.
Turning to `O=C(Oc1ccc(Cl)cc1Br)c1ccc(F)cc1`, the inhibition (concentration not given here) is -4.46% (inactive) and the inhibition under setting [1] is -5.02%.
For `COc1c(S(=O)(=O)N2CCCN(S(=O)(=O)c3ccc(Cl)c(Cl)c3OC)CC2)ccc(Cl)c1Cl`, in that order: 8.96% (inactive) and 22.4%.
As to `COc1cc(NC(=O)CS)cc(OC)c1`, the inhibition is, setting by setting: (concentration not given here) -28.8% (inactive); under setting [1], -11%.
For the compound `CC(CCc1ccccc1)NC(=O)c1cccnc1` (stereo not drawn), the inhibition (concentration not given here) was 14.2% (inactive) and the inhibition under setting [1] was -1.57%.
For `CCOc1ccc(-n2nc3ccc(NC(=S)NC(=O)CC)cc3n2)cc1` the same measures were -22.2% (inactive) and -6.24%.
For `CC1(C)CC(=O)C2=C(C1)NC(Nc1nc3ccccc3s1)=NC21C(=O)Nc2ccccc21` (stereo not drawn) the same measures were 5.23% (inactive) and -0.54%.
Consider `O=C(CCC(=O)Nc1ccccc1Cl)NNC(=S)NCc1ccco1`, for which the inhibition was 7.34% (inactive) (concentration not given here) and 30.6% under setting [1].
As for `O=C(CCCOc1ccc(Cl)cc1Cl)N1CCN(Cc2ccc3c(c2)OCO3)CC1`, the inhibition runs as follows: (concentration not given here) 15.4% (inactive); under setting [1], 5.35%.
For `CCc1[nH]nc2c1C1(CN3CCC1CC3)C(C#N)=C(N)O2` (stereo not drawn), the inhibition by setting is: (concentration not given here) -3.07% (inactive); under setting [1], -0.3%.
As to `CCN1C(=O)Cc2cc(S(N)(=O)=O)ccc21`, the inhibition is, setting by setting: (concentration not given here) 13.3% (inactive); under setting [1], 0.76%.
As for `O=C(NCCc1ccccc1)c1ccc(CNS(=O)(=O)c2cccc(Cl)c2)cc1`, the inhibition (concentration not given here) is -4.41% (inactive) and the inhibition under setting [1] was -10.6%.
For the compound `Cc1ccc(NC(NC=O)C(Cl)(Cl)Cl)c(C)c1` (stereo not drawn), the inhibition runs as follows: (concentration not given here) 1.46% (inactive); under setting [1], 2.8%.
For `CCc1cc(C(=O)OC)c(NC(=O)c2cc(Br)cs2)s1`, the inhibition runs as follows: (concentration not given here) 6.03% (inactive); under setting [1], 1.94%.
For `Cc1cccc(C)c1N1CCN(C(=O)N2CCCCC2)CC1` the same measures were 8.63% (inactive) and -4.82%.
Consider `COc1ccc(-c2csc3ncnc(SCc4c(C)noc4C)c23)cc1`, for which the inhibition is 24.7% (inactive) (concentration not given here) and 4.67% under setting [1].
In the case of `Cc1cc2ccccc2n2c(SCC(=O)c3ccc4c(c3)OCCO4)nnc12`, the inhibition is 0.44% (inactive) (concentration not given here) and -5.11% under setting [1].
For `O=C(c1cccs1)N1C(=O)c2cccc3c(S(=O)(=O)N4CCCC4)ccc1c23`, the inhibition by setting is: (concentration not given here) 11.6% (inactive); under setting [1], -0.47%.
Regarding `CCSc1nnc(NC(=O)c2csc3ccccc23)s1`, the inhibition (concentration not given here) is -5.35% (inactive) and the inhibition under setting [1] was -4.62%.
`COc1cc(SC)ccc1C(=O)Nc1cccc(C(F)(F)F)c1`: the inhibition is 0.295% (inactive) (concentration not given here) and -4.94% under setting [1].
`CCOC(=O)c1nnc2ccnn2c1N`: the inhibition reads like this: (concentration not given here) -20.5% (inactive); under setting [1], -4.37%.
For `Cc1csc(NC(=O)CSc2nc3c(c(C(F)(F)F)c2C#N)CCC3)n1`, in that order: 4.09% (inactive) and 1.86%.
